In PubChem BioAssay AID2417 (National Center for Advancing Translational Sciences (NCATS), 2010):
The campaign covered roughly 140,000 compounds. About 4,300 (3.1%) were called active. Roughly 21% stayed inconclusive and do not appear here.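 Rule for the calls: active = readout at or below -70, meaning at least 70% loss of cells showing the perinucleolar compartment, a nuclear body marking cancer cells; inconclusive = readout between -30 and a set limit; inactive = the rest.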 The list comes from a sample in which actives are over-represented; it also holds similar structures and randomly drawn compounds.

Test: High Content Assay for Compounds that inhibit the Assembly of the Perinucleolar Compartment;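 note: plate controls were DMSO wells for no effect and camptothecin positive control wells for full effect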
Conditions: PC3M PTB-GFP, PNC prevalence imaging, 16 h; at 10 µM; stronger effect = lower value
Procedure, shortened: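 Read-out is percentage of cells bearing a perinucleolar compartment, from automated 20x imaging of fixed, Hoechst-stained PC3M PTB-GFP cells. Cells were seeded 4 h, then exposed 16 h to compound (23 nl of library stock) in duplicate plates.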
With `COc1ccc(NC(=O)c2ccc(C#CC(C)(C)O)cc2)cc1` the activity change (PNC), negative = inhibition was -12.4% (inactive). With `CCOc1ccc(NCCC(=O)c2ccc3c(c2)OCO3)cc1` the activity change (PNC), negative = inhibition was 23% (inactive). For `COc1ccc(/C=C/C(=O)OCC(=O)Nc2cccc(Oc3ccccc3)c2)c(OC)c1`, the activity change (PNC), negative = inhibition was 25.2% (inactive). In the case of `COc1ccc(C2=NOC(COC(=O)c3ccc4ccccc4n3)C2)cc1` (configuration not stated), the activity change (PNC), negative = inhibition is reported as -3.15% (inactive). For `COc1ccc(/C(N)=N/OC(=O)Oc2ccccc2)cc1`, the activity change (PNC), negative = inhibition was 13.5% (inactive). In the case of `Cc1nc2scc(-c3cccs3)c2c(=O)n1N`, the activity change (PNC), negative = inhibition is reported as 38.3% (inactive). In the case of `CCC(NC(=O)c1ccccc1NC(=O)c1ccccc1)C(=O)NNC(=O)CSc1nc2ccccc2o1` (configuration not stated), the activity change (PNC), negative = inhibition is reported as -4.05% (inactive). In the case of `CC(C)C1C2=C(CC(C)(C)CC2=O)ON1c1ccccc1` (configuration not stated), the activity change (PNC), negative = inhibition is reported as -90.5% (active). With `Cc1ccccc1C1=NC(C(F)(F)F)(C(F)(F)F)c2c(n(-c3ccc(F)cc3)c(=O)[nH]c2=O)N1` the activity change (PNC), negative = inhibition was -9.65% (inactive). In the case of `COc1cccc(N2CCN(C3CC(=O)N(c4ccc(Cl)cc4)C3=O)CC2)c1` (configuration not stated), the activity change (PNC), negative = inhibition is reported as -3.5% (inactive). With `O=C(CCc1nc2ccccc2c(=O)[nH]1)OCC(=O)c1cccc(Cl)c1` the activity change (PNC), negative = inhibition was 9.28% (inactive). With `O=C(Nc1ccccc1)N1CCN(Cc2ccccc2)CC1` the activity change (PNC), negative = inhibition was 47.3% (inactive). With `COc1ccc(C(=O)Nc2ccc(S(=O)(=O)Nc3onc(C)c3C)cc2)cc1OC` the activity change (PNC), negative = inhibition was 85.8% (inactive). For `N#Cc1ccc(N2Cc3ccccc3/C2=N/C(=O)Nc2ccc(Cl)cc2)cc1`, the activity change (PNC), negative = inhibition was 16.1% (inactive). For `O=C(NCCNc1ccc([N+](=O)[O-])cc1)c1cccc2c(Br)cccc12`, the activity change (PNC), negative = inhibition was -86.3% (active). For `COC(=O)c1ccccc1NS(=O)(=O)c1ccc2[nH]c(=O)[nH]c2c1`, the activity change (PNC), negative = inhibition was -18.2% (inactive). For `CSc1ccc(S(=O)(=O)NC2CCCCC2)cc1`, the activity change (PNC), negative = inhibition was -23.3% (inactive). With `CCCc1cc(-c2nc(-c3ccc(C)cc3)cs2)ccn1` the activity change (PNC), negative = inhibition was 10.4% (inactive). In the case of `N#CC1=C(SCc2ccccc2)NC(=O)C(C#N)C12CCCC2` (configuration not stated), the activity change (PNC), negative = inhibition is reported as 9.75% (inactive). In the case of `COc1ccc(CCNC(=O)COC(=O)C2CCCCC2)cc1`, the activity change (PNC), negative = inhibition is reported as 43.3% (inactive). In the case of `CC(C)(C)NCCCOc1ccc(Cl)cc1C(C)(C)C`, the activity change (PNC), negative = inhibition is reported as -102% (active). In the case of `COC(=O)C1=CN(C)C=C(C(=O)OC)C1c1ccc(Cl)cc1Cl`, the activity change (PNC), negative = inhibition is reported as -80.4% (active). In the case of `CCOCc1nnc(NC(=O)CSc2ccc(C)cc2)s1`, the activity change (PNC), negative = inhibition is reported as -89.8% (active). For `CC(C)n1c(C(O)c2ccccc2)nc2ccccc21` (configuration not stated), the activity change (PNC), negative = inhibition was 24.7% (inactive). In the case of `O=C(Cc1cc(=O)[nH][nH]1)N/N=C/c1ccccc1[N+](=O)[O-]`, the activity change (PNC), negative = inhibition is reported as -21.2% (inactive). For `COc1ccc(C(=O)N2CC3(C)CC2CC(C)(C)C3)cc1OC` (configuration not stated), the activity change (PNC), negative = inhibition was -104% (active). In the case of `COc1ccc(NC(=O)CN(Cc2ccccc2)S(C)(=O)=O)cc1OC`, the activity change (PNC), negative = inhibition is reported as -0.222% (inactive). In the case of `COc1cc(OC)cc(C(=O)NC2CCN(C(=O)N3c4ccccc4Sc4ccccc43)CC2)c1`, the activity change (PNC), negative = inhibition is reported as -91% (active). In the case of `COc1ccc(NS(=O)(=O)c2cc(NC(=O)/C=C/c3cc(OC)c(OC)c(OC)c3)ccc2N2CCCCC2)cc1`, the activity change (PNC), negative = inhibition is reported as -0.688% (inactive). With `Cc1scc(C(=O)NNC(=S)NCC(C)C)c1C` the activity change (PNC), negative = inhibition was -6.46% (inactive). For `Cc1cc(Cl)c(S(=O)(=O)N(C)C)cc1OCC(N)=O`, the activity change (PNC), negative = inhibition was -29.4% (inactive). With `O=C(COc1ccc(Cl)cc1)N1CCN(S(=O)(=O)c2ccc(Cl)cc2)CC1` the activity change (PNC), negative = inhibition was -28.2% (inactive). With `Cc1ccccc1N/C(SCc1ccc(Cl)cc1)=C(/C#N)C(N)=O` the activity change (PNC), negative = inhibition was -1.22% (inactive). For `Cc1ccnc(NS(=O)(=O)c2ccc(NC(=O)c3ccc(S(=O)(=O)N4CCOCC4)cc3)cc2)n1`, the activity change (PNC), negative = inhibition was -19.3% (inactive). For `CCCCNS(=O)(=O)c1ccc2nc(SCC(=O)Nc3cc(C)cc(C)c3)[nH]c2c1`, the activity change (PNC), negative = inhibition was 35.2% (inactive). For `CC(O)c1nc2ccccc2n1Cc1ccc([N+](=O)[O-])cc1` (configuration not stated), the activity change (PNC), negative = inhibition was 9.78% (inactive). For `O=C(Nc1cc(C(F)(F)F)ccc1Cl)c1cc(C2CC2)on1`, the activity change (PNC), negative = inhibition was -19.5% (inactive). With `COCCOC(=O)c1c(C)oc2cc(Br)c(OCC(N)=O)cc12` the activity change (PNC), negative = inhibition was -7.11% (inactive). For `CC(C)(C)NC(=O)Cn1nnc(-c2ccccc2Cl)n1`, the activity change (PNC), negative = inhibition was 25.1% (inactive). With `CC(=O)c1c(Nc2ccccc2)sc(C(=O)c2ccccc2)c1C` the activity change (PNC), negative = inhibition was 73.7% (inactive). With `Cc1ccc(OC(=O)CCC(=O)Nc2ccc(Br)cc2)cc1` the activity change (PNC), negative = inhibition was -25% (inactive). For `CC(=O)Nc1ccc(NC(=O)c2sc3nc4c(c(-c5ccc(C)cc5)c3c2N)CCC4)cc1`, the activity change (PNC), negative = inhibition was 14% (inactive). For `O=C(CN1CCN(c2ncc(C(F)(F)F)cc2Cl)CC1)Nc1ccc2c(c1)OCO2`, the activity change (PNC), negative = inhibition was -86.4% (active). For `CCOC(=O)/C=C/C(=O)OCC(=O)NC(c1ccccc1)c1ccccc1`, the activity change (PNC), negative = inhibition was -28.2% (inactive). In the case of `CC(=O)Nc1ccc(S(=O)(=O)NC(C)C(=O)OCC(=O)NC2CCCC2)cc1` (configuration not stated), the activity change (PNC), negative = inhibition is reported as 5.59% (inactive). With `OC(COCC1COc2ccccc2O1)CN1CCN(c2ccc(F)cc2)CC1` (configuration not stated) the activity change (PNC), negative = inhibition was -2.15% (inactive). For `CC(=O)c1ccc(NC(=O)N[C@@H](Cc2ccccc2)C(=O)O)cc1`, the activity change (PNC), negative = inhibition was 64.7% (inactive). With `Fc1ccc(N2N=C(c3cccs3)CC2c2ccco2)c(F)c1` (configuration not stated) the activity change (PNC), negative = inhibition was 17.8% (inactive). In the case of `CCc1nnc(NC(=O)/C=C/c2ccc(C)o2)s1`, the activity change (PNC), negative = inhibition is reported as 43.5% (inactive). With `CC(=O)c1ccc(OCCN2CCOCC2)cc1` the activity change (PNC), negative = inhibition was 20.1% (inactive). In the case of `Cc1ccc(O)c(-c2cc(C(=O)NCc3ccccc3)[nH]n2)c1`, the activity change (PNC), negative = inhibition is reported as -13.6% (inactive). For `Cc1ccn(CC(=O)N2N=C(C(F)F)CC2(O)C(F)F)n1` (configuration not stated), the activity change (PNC), negative = inhibition was 3.67% (inactive). With `Cc1cccc(C(=O)OCC(=O)Nc2sc3c(c2C#N)CCC3)c1` the activity change (PNC), negative = inhibition was 5.52% (inactive). In the case of `Cc1cc(C)c2c(n1)sc1c(=O)n(-c3ccccc3)c(=O)[nH]c12`, the activity change (PNC), negative = inhibition is reported as 19.8% (inactive). In the case of `C=CCn1c(SCc2ccc(Cl)c(Cl)c2)nnc1C(CO)NC(=O)c1ccc(OC)cc1` (configuration not stated), the activity change (PNC), negative = inhibition is reported as -102% (active). With `Cc1ccc(CN2CCN(/N=C/c3cccnc3)CC2)c(C)c1` the activity change (PNC), negative = inhibition was -5.48% (inactive). With `O=C(C/C(=N\NC(=O)c1ccccc1Br)C(F)(F)F)c1cccs1` the activity change (PNC), negative = inhibition was -25.7% (inactive). In the case of `Cc1cccc(OP(=O)(Nc2c(C)n(C)n(-c3ccccc3)c2=O)Oc2cccc(C)c2)c1`, the activity change (PNC), negative = inhibition is reported as -6.43% (inactive). In the case of `O=C(NC1CCN(C(=S)NCc2ccco2)CC1)c1ccc(F)cc1`, the activity change (PNC), negative = inhibition is reported as -100% (active). In the case of `COc1ccc(-c2nc(-c3ccccc3)no2)c(OC)c1`, the activity change (PNC), negative = inhibition is reported as -102% (active). In the case of `COc1ccc(/C=C/C(=O)Nc2ccc3c(c2)OCCO3)cc1OC`, the activity change (PNC), negative = inhibition is reported as -11.1% (inactive). In the case of `Cc1ccc(S(=O)(=O)N(C)C)cc1NC(=O)/C=C/c1cccs1`, the activity change (PNC), negative = inhibition is reported as -119% (active).
